In all, about 310,000 compounds went through this assay and about 2,200 (0.71%) showed an effect of 50% or more. The effect is printed as a negative number. What follows is part of a selection rich in strong results, with near analogues and random picks from the rest.
Target: human ether-à-go-go-related gene (hERG) potassium channel (human, UniProt Q12809)
Assay: primary screen, population patch clamp on CHO cells stably expressing hERG; higher = less effect of the substance

Sequence of human ether-à-go-go-related gene (hERG) potassium channel (Q12809 whole entry, looked up): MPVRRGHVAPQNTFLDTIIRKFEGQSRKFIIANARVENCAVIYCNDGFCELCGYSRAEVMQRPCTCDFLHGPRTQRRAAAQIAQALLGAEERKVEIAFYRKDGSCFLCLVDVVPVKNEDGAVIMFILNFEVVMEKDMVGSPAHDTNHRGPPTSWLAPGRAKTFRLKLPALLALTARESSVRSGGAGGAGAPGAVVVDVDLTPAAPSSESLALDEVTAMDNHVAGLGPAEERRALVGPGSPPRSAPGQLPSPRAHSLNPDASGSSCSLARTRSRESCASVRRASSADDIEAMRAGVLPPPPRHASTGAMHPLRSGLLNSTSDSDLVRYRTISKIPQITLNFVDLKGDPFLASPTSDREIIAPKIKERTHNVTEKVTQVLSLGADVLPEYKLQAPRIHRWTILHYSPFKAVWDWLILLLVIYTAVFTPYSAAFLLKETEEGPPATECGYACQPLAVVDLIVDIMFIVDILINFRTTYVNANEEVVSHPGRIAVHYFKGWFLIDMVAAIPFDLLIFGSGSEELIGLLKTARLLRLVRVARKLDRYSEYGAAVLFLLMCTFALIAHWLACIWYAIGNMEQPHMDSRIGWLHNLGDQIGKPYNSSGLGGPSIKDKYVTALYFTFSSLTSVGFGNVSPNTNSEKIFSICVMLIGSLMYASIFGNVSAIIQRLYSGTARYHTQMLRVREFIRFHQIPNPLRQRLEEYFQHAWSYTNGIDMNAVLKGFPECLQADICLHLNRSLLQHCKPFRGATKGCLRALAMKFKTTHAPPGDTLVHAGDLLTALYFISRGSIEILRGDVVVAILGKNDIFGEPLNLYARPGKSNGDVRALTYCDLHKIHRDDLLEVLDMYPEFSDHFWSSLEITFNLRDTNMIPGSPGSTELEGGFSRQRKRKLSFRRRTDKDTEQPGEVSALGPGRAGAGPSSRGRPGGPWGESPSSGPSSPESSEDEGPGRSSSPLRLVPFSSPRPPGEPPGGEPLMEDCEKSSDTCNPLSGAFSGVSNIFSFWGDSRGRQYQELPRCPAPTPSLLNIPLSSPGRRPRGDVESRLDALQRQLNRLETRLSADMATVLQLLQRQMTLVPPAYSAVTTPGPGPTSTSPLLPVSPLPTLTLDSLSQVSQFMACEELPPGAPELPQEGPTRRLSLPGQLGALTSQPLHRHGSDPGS

Q: COc1ccccc1OCC(=O)NCCS(=O)(=O)N1CCN(c2ccc(F)cc2)CC1 was tested. Which “hERG current change (%, negative = inhibition) at 1uM” value did it give?
A: -3.49%

Q: For CCCCN(C)C(=O)c1nc2ccccn2c1CN1CCN(c2ncccn2)CC1, which “hERG current change (%, negative = inhibition) at 1uM” value is on record?
A: 6.17%

Q: For Cc1ccc2c(CC(=O)N(C)c3c(N)n(Cc4ccccc4)c(=O)[nH]c3=O)coc2c1, which “hERG current change (%, negative = inhibition) at 1uM” value is on record?
A: 8.06%

Q: For CCC(C)NC(=O)Cn1nc(Cc2ccncc2)c2ccccc2c1=O (stereo not drawn), which “hERG current change (%, negative = inhibition) at 1uM” value is on record?
A: 10.1%

Q: How did the “hERG current change (%, negative = inhibition) at 1uM” value turn out when CCN(CC)CCNc1nc2c(c(=O)[nH]c(=O)n2C)n1CC(O)COc1ccc(Cl)cc1Cl (stereo not drawn) was run?
A: -66.1%

Q: How did the “hERG current change (%, negative = inhibition) at 1uM” value turn out when CCCCCCn1cc(C(=O)O)c(=O)c2cc(F)c(N3CCCCC3)cc21 was run?
A: 14%

Q: Which “hERG current change (%, negative = inhibition) at 1uM” value does the source give for CCCN(CC1CC1)C(=O)CSc1nnc(-c2cc(-c3cccs3)nc3ccccc23)o1 here?
A: 6.71%

Q: COc1ccccc1N1CCN(CC(O)COCc2cccs2)CC1.Cl (stereo not drawn) was tested. Which “hERG current change (%, negative = inhibition) at 1uM” value did it give?
A: 0.795%

Q: For CCCCCC(=O)N1CCN(CCN=CC2=C(O)CC(c3cccs3)CC2=O)CC1 (stereo not drawn), which “hERG current change (%, negative = inhibition) at 1uM” value is on record?
A: -109%

Q: For CN1CCc2c1nc1ccccc1c2N.O=C(O)c1cc([N+](=O)[O-])ccc1Cl, which “hERG current change (%, negative = inhibition) at 1uM” value is on record?
A: 7.96%

Q: CCOC(=O)CNC(=O)CSc1nnnn1-c1ccc(C)c(C)c1 was tested. Which “hERG current change (%, negative = inhibition) at 1uM” value did it give?
A: 0.993%

Q: How did the “hERG current change (%, negative = inhibition) at 1uM” value turn out when C=CCc1cc(Cl)ccc1OCCCn1ccnc1.O=C(O)C(=O)O was run?
A: 7.27%

Q: Cc1cccc(OCC(O)CN2CCc3ccccc3C2)c1.Cl (stereo not drawn) was tested. Which “hERG current change (%, negative = inhibition) at 1uM” value did it give?
A: -0.945%

Q: COc1ccc2oc(=O)cc(CN3CCN(Cc4ccc(OC)c(OC)c4OC)CC3)c2c1 was tested. Which “hERG current change (%, negative = inhibition) at 1uM” value did it give?
A: -2.05%

Q: With COc1ccc(C(=O)N2CCCN(C)CC2)cc1S(=O)(=O)N1CCCc2ccccc21 as the molecule, how does the “hERG current change (%, negative = inhibition) at 1uM” value read?
A: 1.09%

Q: With Cn1c(=O)c2c(nc(N3CCCC3)n2C)n(C)c1=O as the molecule, how does the “hERG current change (%, negative = inhibition) at 1uM” value read?
A: 12.6%

Q: For Clc1ccc2c(c1)C(c1ccccc1Cl)=NCc1nnc(N3CCN(CCSc4ccccc4)CC3)n1-2.O.O=C(O)/C=C/C(=O)O, which “hERG current change (%, negative = inhibition) at 1uM” value is on record?
A: -10.8%

Q: How did the “hERG current change (%, negative = inhibition) at 1uM” value turn out when Cn1cc(CNCc2ccc(-n3cccn3)cc2)c(-c2ccccc2F)n1 was run?
A: -35.4%

Q: With Cl.Nc1c2c(nc3ccccc13)CCCC2 as the molecule, how does the “hERG current change (%, negative = inhibition) at 1uM” value read?
A: -12.6%

Q: For CCn1c(SCC(=O)Nc2ccccc2)nnc1-c1cccs1, which “hERG current change (%, negative = inhibition) at 1uM” value is on record?
A: -13.8%

Q: With CCOC(=O)C1CCN(C(C)C(=O)c2c[nH]c3ccccc23)CC1 (stereo not drawn) as the molecule, how does the “hERG current change (%, negative = inhibition) at 1uM” value read?
A: -1.89%

Q: With COc1ccc(C(=O)CN(C(=O)c2ccc(Cl)cc2)N2C(=O)C3CCCCC3C2=O)cc1 (stereo not drawn) as the molecule, how does the “hERG current change (%, negative = inhibition) at 1uM” value read?
A: 10.8%

Q: CCOC(=O)c1cc2[nH]c3ccccc3c2[n+](-c2ccc([N+](=O)[O-])cc2)c1C.[Cl-] was tested. Which “hERG current change (%, negative = inhibition) at 1uM” value did it give?
A: -70.6%

Q: With COc1ccccc1CNC(=O)CN1CCC(n2cnc3cc(F)ccc32)CC1 as the molecule, how does the “hERG current change (%, negative = inhibition) at 1uM” value read?
A: -59.1%

Q: For COC(=O)c1ccccc1NC(=O)CN1CCOCC1, which “hERG current change (%, negative = inhibition) at 1uM” value is on record?
A: 5.34%

Q: Which “hERG current change (%, negative = inhibition) at 1uM” value does the source give for c1ccc2c(N3CCCCC3)nc(N3CCCC3)nc2c1 here?
A: -64.6%

Q: With CCC(Cc1ccccc1)NS(=O)(=O)c1csc(C(N)=O)c1 (stereo not drawn) as the molecule, how does the “hERG current change (%, negative = inhibition) at 1uM” value read?
A: 22.5%

Q: Cc1nc2ccc([N+](=O)[O-])cc2c(=O)n1Cc1ccc([N+](=O)[O-])cc1 was tested. Which “hERG current change (%, negative = inhibition) at 1uM” value did it give?
A: -76.5%

Q: How did the “hERG current change (%, negative = inhibition) at 1uM” value turn out when COc1ccc(CCN(C)C2CCCN(S(=O)(=O)N(C)C)C2)cc1OC (stereo not drawn) was run?
A: 8.71%

Q: With Cc1cc(N2CCN(c3ccccn3)CC2)n2cc(-c3ccccc3)nc2n1 as the molecule, how does the “hERG current change (%, negative = inhibition) at 1uM” value read?
A: -65.4%

Q: With COc1ccc(OCc2cc(C(=O)N(C)CC3CCCCO3)no2)c(Cl)c1 (stereo not drawn) as the molecule, how does the “hERG current change (%, negative = inhibition) at 1uM” value read?
A: -1.77%

Q: O=C(NCc1cccnc1)c1ccc(CS(=O)(=O)Cc2ccc(Cl)cc2)o1 was tested. Which “hERG current change (%, negative = inhibition) at 1uM” value did it give?
A: 3.03%

Q: Which “hERG current change (%, negative = inhibition) at 1uM” value does the source give for CCOC(=O)N1CCN(c2cc(=O)n(-c3ccc(C)cc3)c(=O)[nH]2)CC1 here?
A: -8.88%

Q: How did the “hERG current change (%, negative = inhibition) at 1uM” value turn out when O=S(=O)(c1cccc(-c2nnc(SCc3nc4ccccc4s3)o2)c1)N1CCOCC1 was run?
A: -2.26%

Q: O=C(NCCN1CCOCC1)c1cc([N+](=O)[O-])cc([N+](=O)[O-])c1 was tested. Which “hERG current change (%, negative = inhibition) at 1uM” value did it give?
A: 12.5%

Q: How did the “hERG current change (%, negative = inhibition) at 1uM” value turn out when Cc1ccc(Cl)cc1N1CCN(C(=O)c2cc3c(=O)[nH]c4ccccc4c3n2C)CC1 was run?
A: 10.4%

Q: How did the “hERG current change (%, negative = inhibition) at 1uM” value turn out when COC(=O)COc1ccc(NC(=O)C(c2ccccc2)c2ccccc2)cc1 was run?
A: 6.63%

Q: For COc1ccc(-c2ccc(S(=O)(=O)n3nc(OC(=O)c4cccs4)cc3N)cc2)cc1, which “hERG current change (%, negative = inhibition) at 1uM” value is on record?
A: 8.64%

Q: For NS(=O)(=O)OCCCc1ccc(C(F)(F)F)cc1, which “hERG current change (%, negative = inhibition) at 1uM” value is on record?
A: 6.75%

Q: For CCOC(=O)C1=CC[C@H]2c3c(c4ccccc4n3C)C[C@H]1N2C, which “hERG current change (%, negative = inhibition) at 1uM” value is on record?
A: 15.5%

Q: Which “hERG current change (%, negative = inhibition) at 1uM” value does the source give for COc1cc(C(C)=O)ccc1OCCCN1CCC(Cc2ccccc2)CC1.O=C(O)C(=O)O here?
A: -82.8%

Q: With CCN(CC)CCNC(=O)c1[nH]c2ccc(OCc3ccccc3)cc2c1C as the molecule, how does the “hERG current change (%, negative = inhibition) at 1uM” value read?
A: -61.3%

Q: COc1ccccc1/C=C/C(=O)Nc1cccc(S(=O)(=O)NC2=NCCCCC2)c1 was tested. Which “hERG current change (%, negative = inhibition) at 1uM” value did it give?
A: 13.1%

Q: O=C(NCC(=O)N1CCN(C/C=C/c2ccccc2)CC1)c1ccc(OC(F)F)cc1 was tested. Which “hERG current change (%, negative = inhibition) at 1uM” value did it give?
A: -50.4%

Q: Which “hERG current change (%, negative = inhibition) at 1uM” value does the source give for O=C(Nc1cccc(Cl)c1)NC1CCS(=O)(=O)C1 (stereo not drawn) here?
A: 12.9%

Reference: PMC4336329 (PLoS ONE, 2015)
